Bioassay records deposited in PubChem BioAssay by several laboratories.
Platelet DG rel: inhibitors of platelet dense granule secretion, primary screen, cell-based, MLPCN, human platelets | inhibition, %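 (compounds screened at 7.5 µM in platelet-rich plasma)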 | human platelet-rich plasma, SFLLRN dense granule ATP release, luminescence | 300,000 tested, 0.22% active;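 active = mean replicate score, as percent of positive control, at or above 50; inconclusive = mean below 50 but at least one replicate at or above 50; inactive = mean and every replicate below 50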
Exocytosis inh: LAMP-1 surface exposure blockers, TALL-104 cells – cell-based, flow cytometry, MLPCN library, primary screen. TALL-104 LAMP-1 surface exposure; cells stimulated with thapsigargin and PMA. inhibition, % at 10 µM. 360,000 tested, 0.66% active. AID 651702, 2012;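 active = inhibition above about 55%, limit read from the data; inconclusive = no clear call, values can overlap the other calls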
ABHD5 PLIN5 PPI: ABHD5-PLIN5 interaction inhibitors, primary screen, cell lysate, split luciferase complementation, luminescence. AID 602281, 2012. 360,000 tested, 0.78% active. Perilipin-5 (Homo sapiens) + 1-acylglycerol-3-phosphate O-acyltransferase ABHD5 (Homo …. Split G. princeps luciferase complementation, 4 h. inhibition, % at 4 µM;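 active = inhibition above the mean inhibition across every tested compound plus 3 SD, cut at about 22% in these data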;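 note: 0% = DMSO only wells and the 100% control is not disclosed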
Rce1 inhib: yeast Rce1p protease inhibitors, primary screen, biochemical, fluorescence, cell-free homogeneous. yeast membranes, quenched prenylated peptide cleavage fluorescence. calls only. 290,000 tested, 0.27% active. AID 2563, 2010;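 active = fall in fluorescence gain of 50% or more versus controls, with final raw signal at or below 3038400; inconclusive = same 50% fall but final raw signal above 3038400; inactive = fall in fluorescence gain under 50%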;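 note: plate controls were neutral control wells for no effect and wells lacking membranes for full effect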
Target sequence (Q03530 whole entry, looked up): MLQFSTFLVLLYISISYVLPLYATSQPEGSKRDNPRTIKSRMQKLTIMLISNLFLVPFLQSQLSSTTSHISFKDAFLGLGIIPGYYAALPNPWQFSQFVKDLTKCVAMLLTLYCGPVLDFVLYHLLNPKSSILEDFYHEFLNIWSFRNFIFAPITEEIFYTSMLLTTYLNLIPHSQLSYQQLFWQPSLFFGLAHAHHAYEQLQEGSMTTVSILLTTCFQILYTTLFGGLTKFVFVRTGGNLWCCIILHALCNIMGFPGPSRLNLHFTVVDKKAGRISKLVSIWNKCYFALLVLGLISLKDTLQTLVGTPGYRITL
M18AAP inhibitor: PfM18AAP inhibitors, malaria aminopeptidase, primary screen, biochemical, QFRET, recombinant enzyme; 290,000 tested, 1.2% active; M18 aspartyl aminopeptidase (Plasmodium falciparum 3D7); inhibition, % at 7.35 µM; H-Glu-NHMec fluorogenic cleavage;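 active = inhibition above the campaign mean inhibition over all tested compounds plus 3 SD, cut at about 28% in these data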;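 note: 0% = plate median of test compound wells and 100% = 2 mM ZnCl2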
* marks the source's active call; other numbers are inactive results; i = inactive; ? = inconclusive; · = no result given; + = active, no number. The list is not random: actives were taken first. Their share in the collection is about 2.6%.

SMILES	Platelet DG rel	Exocytosis inh	ABHD5 PLIN5 PPI	Rce1 inhib	M18AAP inhibitor
O=C(Cc1noc2ccccc12)NNC(=S)Nc1ccccc1	-9	-2	-2	i	30*
CCN1/C(=C/C=C/C=C/c2sc3ccccc3[n+]2CC)Sc2ccccc21	23	·	·	i	37*
CC(=O)Nc1sc2c(c1C(N)=O)CCC2	-6	4	-3	i	-5
O=C(O)c1ccc2c(=O)n3c(nc2c1)/C(=C/c1cccc(Cl)c1Cl)CCCC3	19	-5	4	i	-6
c1cc2c3c(cccc3c1)NC1(CCCCCC1)N2	-3	10	0	i	2
c1ccc(-c2cc(-c3ccc(N4CCOCC4)cc3)nc3ccccc23)cc1	0	-8	-4	i	-4
CCN(c1ccccc1)S(=O)(=O)c1ccc(Cl)c(NC(=O)CN2CCN(C)CC2)c1	·	2	1	·	·
COc1ccc(C(NC(C)=O)c2cc(Cl)c3cccnc3c2O)cc1OC (configuration not stated)	3	-5	6	i	-4
COc1ccc(N2CC(C(=O)Nc3nnc(SCC(=O)N4CCCC4)s3)CC2=O)cc1 (configuration not stated)	-5	-4	-12	i	-3
CCOC(=O)c1[nH]c2ccc(Br)cc2c1NC(=O)CCN1CCC(C(=O)OCC)CC1	-2	1	2	i	-3
O=C1NC(=O)C2(CCCC2)N1	·	8	-2	·	·
O=C(COc1cccc2ccccc12)NNC(=O)CSCCO	-1	6	2	i	31*
COc1ccc(-c2c(C)oc3c(CN4CCN(C)CC4)c(O)ccc3c2=O)cc1	-20	2	3	+	-11
COc1ccc(OC)c(C(C[N+](=O)[O-])c2c(C)cc3ccccn23)c1 (configuration not stated)	-5	75*	15	i	23
Cc1ccc2[nH]c(=O)c3cc(C(=O)N(C)c4ccc(C)c(C)c4)sc3c2c1	74*	8	4	i	-3
CCNc1nc(C)c(CN(C(C)=O)c2ccccc2)nc1C#N	5	2	-2	+	-13
COc1ccc2c(c1)c(CC(=O)O)c(C)n2C(=O)c1ccc(Cl)cc1	-4	-5	10	i	-3
CC(C)C1Nc2ccc(C(=O)NCc3ccco3)cc2NC1=O (configuration not stated)	-9	31	4	i	30*
O=C(CN(C1CCCCC1)S(=O)(=O)c1ccccc1)N1CCCC1	2	-5	2	i	0
NS(=O)(=O)c1ccc(NC(=S)N2CCN(c3cccc(Cl)c3)CC2)cc1	-6	-4	-3	i	29*
Cc1sc(NC(=O)CCCC(=O)O)c(C#N)c1C	1	0	2	i	30*
CCOc1ccc(C(c2c(C)[nH][nH]c2=O)c2c(C)[nH][nH]c2=O)cc1OC	3	-3	-11	i	27
S=c1[nH]nc(-c2cc(-c3ccccc3)n[nH]2)n1/N=C/C(Br)=C/c1ccccc1	-28	63*	26*	i	1
COCCN1C(=O)/C(=C/c2ccc(Oc3ccc([N+](=O)[O-])cn3)c(OC)c2)SC1=Nc1ccccc1	1	2	-3	+	7
CS(=O)(=O)c1nc(-c2ccccc2)cc(-c2ccccc2)c1C#N	-1	0	7	i	-3
SMILES	Platelet DG rel	Exocytosis inh	ABHD5 PLIN5 PPI	Rce1 inhib	M18AAP inhibitor
CCc1nnc(NS(=O)(=O)c2ccc(NC(=O)/C=C/C(=O)O)cc2)s1	5	-5	4	i	-16
CCNC(=S)NNC(=O)c1csc(C)c1	17	-2	-2	i	28*
NC(=O)C[n+]1cccc2ccccc21	6	0	1	i	-3
O=C(Nc1ccccc1-c1ccccc1)c1ccc(Cl)c([N+](=O)[O-])c1	3	1	-2	i	-10
CCOc1ncccc1C(=O)NCc1ccc(OC)cc1	12	1	1	i	2
COc1cc(CNC(=O)Nc2nc(C(N)Cc3ccc(C(F)(F)F)cc3)cs2)cc(OC)c1OC (configuration not stated)	·	3	0	·	·
CCOc1ccc(-c2nc(CCl)cs2)cc1OC	2	0	3	+	-9
O=S(=O)(Nc1ccc(O)c(NS(=O)(=O)c2ccccc2)c1)c1ccccc1	6	-2	1	i	68*
CCC(C(=O)O/N=C(\N)c1cccc(C)c1)c1ccccc1 (configuration not stated)	-4	7	-4	i	1
Oc1ccc(C2=CSC3=NCCN23)cc1O	-3	7	-3	i	55*
N#Cc1c(Cn2cncn2)nc(=O)n(-c2ccccc2)c1N	-3	5	0	i	8
C/C(=N\OC(=O)c1ccc(C)cc1)c1sc(C)nc1C	31	-2	14	i	-8
COc1ccc(C2COc3cc(O)ccc3C2)c(OC)c1O (configuration not stated)	1	2	0	i	·
Oc1ccc(O)c2c1C1c3ccccc3C2c2ccccc21	1	·	·	i	81*
O=C(Cc1cccs1)Nc1nnc(-c2ccc(F)cc2)s1	2	-2	1	·	-1
NC(=O)c1nc(C(=O)N2CCCCC2)c2ccccc2n1	·	2	-1	·	·
O=C(NNc1c(Cl)cccc1Cl)c1c(F)cccc1Cl	-3	-4	-1	i	-1
C=CCN1C(=O)CN=C1Nc1ccc(OC)cc1OC	0	-2	0	i	2
CCOC(=O)Cc1csc(NC(=O)c2cccc(OC)c2)n1	6	-3	1	i	2
CCSc1nc(=S)cc(C)[nH]1	-2	-5	-13	i	28*
Cc1ccc2ccccc2[n+]1CCCS(=O)(=O)[O-]	-2	-4	3	i	1
Cc1ccc(NC(=O)c2ccc(Cl)c(N3C(=O)C=CC3=O)c2)cc1	17	40	39*	i	-8
O=c1c(O)cccc2cc(O)c(O)c(O)c12	2	1	8	i	48*
COc1ccc(/C=N/Nc2cc(OC)ncn2)cc1	52*	1	-2	i	-11
CC(=O)NC(CC(=O)N(Cc1ccccc1)c1ccc(C)cc1)c1ccccc1 (configuration not stated)	-2	-2	8	i	-6
COc1ccc(NC(=O)c2cnn(-c3ccccc3)c2C)cc1	59*	-8	-9	i	-8
O=C(/C=C/c1ccco1)Oc1cc(Br)cc(/C=N/NC(=O)c2ccccc2O)c1	-6	78*	2	i	16
Cc1cccc(-c2cc(C(=O)N3CCCc4ccccc43)c3ccccc3n2)c1	14	-6	-5	i	1
